Measured values published in PubChem BioAssay (NCI).
About 83,000 compounds went through this panel and 20% of them were active in at least one assay; those are over-represented in the sample as a whole.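 In brief: 96-well plates, 48 h treatment, single concentration, percent growth endpoint.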 The source made the active and inactive calls. How the source made its calls: active means growth percent below 10; inactive means the rest.

system: MDA-MB-468 breast; experiment: NCI-60 one-dose screen, 48 h (100 = growth as untreated, 0 = no growth, -100 = all killed); details: 10 µM unless noted

Row | Compound | growth
1 | CSc1cccc([N+](=O)[O-])c1 | 94.1% (inactive)
2 | CC/C(=C/c1c(O)cccc1OC)c1ccc2c(OC)cccc2[o+]1 | 95.1% (inactive)
3 | Cc1ccc(NC(=O)CSc2nc3ccccc3c(=O)n2CCc2ccccc2)c(C(=O)O)c1 | 110% (inactive)
4 | Cc1cc2c(C(C)C)c(O)c(O)c(/C=N/O)c2c(O)c1-c1c(C)cc2c(C(C)C)c(O)c(O)c(/C=N/O)c2c1O | 20.9% (inactive)
5 | Oc1ccc(N=Cc2ccc(OCc3ccccc3)cc2)cc1 | 97.6% (inactive)
6 | COc1cc2oc(-c3cccc(C(=O)Nc4ccc(Cl)cc4)c3)cc(=O)c2c(OC)c1OC | 43.6% (inactive)
7 | COc1cc(/C=C2\C(=O)Nc3ccccc32)ccc1OCc1ccc(F)cc1 | 102% (inactive)
8 | CCCCOc1nc2ccccc2cc1/C=C/c1cc(/C=C/c2cc3ccccc3nc2OCCCC)n(-c2ccccc2)n1 | 104% (inactive)
9 | NC(=O)c1cccc(-c2ccc(S(=O)(=O)Nc3ccc4c(c3)N(C(=O)C3CC3)CCC4)cc2)c1 | -4.85% (active)
10 | O=NN(CC(=O)NNc1ccccc1)CC(=O)NNc1ccccc1 | 77.7% (inactive)
11 | O=C(CCCSc1nc(-c2ccccc2)cc(-c2ccc(Cl)cc2)n1)NO | -43.9% (active)
12 | O=C(CCN1C(=O)/C(=C/c2ccc(Cl)cc2)SC1=S)NCCCN1CCOCC1 | 100% (inactive)
13 | O=C1CN(CCN2CC(=O)NC(=O)C2)CC(=O)N1 | 94.8% (inactive)
14 | O=C1c2cc3c(cc2-c2c1c1cc(Cl)c(Cl)cc1c(=O)n2CCCn1ccnc1)OCO3 | -38.5% (active)
